LDHA block – inhibitors of human lactate dehydrogenase A. purified LDHA, NADH/diaphorase-resazurin fluorescence; active compounds read low. P00338. activity change, % (values are at about 110 or 230 µM). 480,000 tested, 0.15% active; in the data active = activity change below about -30%; inconclusive = mostly about -25% to -30%;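 note: plate controls were DMSO wells for no effect and wells without enzyme for full effect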
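Remaining NADH was detected by diaphorase (0.133 mg/mL) converting 37 µM resazurin to fluorescent resorufin, read at 0 and 20 minutes. The preceding 5-minute room-temperature reaction used 2 nM LDHA, 0.2 mM sodium pyruvate and 0.06 mM NADH at pH 7.4.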
aSyn yeast inh – alpha-synuclein toxicity inhibition in yeast | Yeast expressing alpha-synuclein, growth rescue, BacTiter-Glo, 24 h | Potency, µM (doses to about 46.1 µM), without a hit: at the top dose growth rescue (activation), actives largely listed as activators | 370,000 tested, 0.14% active; note: potency is the fitted concentration of half-maximal effect; % of control where 0% means no effect; nearly all actives have a fitted effect of over 65% in size
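Readout is rescue of growth in alpha-synuclein-expressing yeast, so inhibitors of toxicity appear as activators. Growth after 24 hr at 30 deg C in galactose medium is quantified by luminescence.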
TDP-43 yeast inh – TDP-43 toxicity inhibition in yeast; TDP-43 expressing yeast growth rescue, BacTiter-Glo, 24 h; Potency, µM (highest dose often 46.1 µM), for the others: at the top dose growth rescue (activation), most hits filed as activators; 410,000 tested, 1.8% active; AID 652104; note: potency is the fitted concentration of half-maximal effect; % of control where 0% means no effect; nearly all actives have a fitted effect of over 50% in size
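In this qHTS, compounds that restore growth of yeast expressing TDP-43 appear as activators. Cells (OD600=0.02, galactose medium, raffinose-pregrown) are incubated with compound 24 hr at 30 deg C and growth is quantified by BacTiter-Glo.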
FUS suppressor – suppressors of FUS proteinopathy in yeast; 390,000 tested, 0.24% active; AID 1347120; S. cerevisiae FUS-expressing, growth rescue, OD600, 24 h; Potency, µM (titrated, usually from 76.6 µM), usual class: activators;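 note: potency is the fitted concentration of half-maximal effect; plate controls were DMSO vehicle for no effect and reference control for full effect; nearly all actives have a fitted effect of over 55% in size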
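Cultures pregrown in 2.5% raffinose medium are shifted to minimal medium containing 2% galactose to express toxic FUS. Compounds are tested at several concentrations. After 24hr at 30C, growth is quantified at 600 nm absorbance.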
Abeta rescue – restores growth of yeast expressing A-beta42 peptide. yeast expressing A-beta42, growth rescue, OD600, 48 h; response scale: 0% DMSO, 100% iron-clioquinol control. Potency, µM (series often up to 46.1 µM), hits mostly activators. 410,000 tested, 0.063% active. AID 1347071; note: potency is the fitted concentration of half-maximal effect; nearly all actives have a fitted effect of over 55% in size
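Growth rescue measured by 600 nm absorbance after 48 h yeast culture at 30 C with compound. Values normalized between DMSO and an equimolar ferric chloride plus clioquinol control.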
PTHR1 ag – PTHR1 (human) receptor agonism; Q03431; HEK293 GP2 PTHR1 cells, GloSensor cAMP luminescence, 1 h; Potency, µM (highest dose often 115 µM), for inactives: at the highest dose activation, hits mostly activators; 410,000 tested, 0.075% active; note: potency is the fitted concentration of half-maximal effect; nearly all actives have a fitted effect of over 55% in size
Target sequence (Q03431 whole entry, looked up): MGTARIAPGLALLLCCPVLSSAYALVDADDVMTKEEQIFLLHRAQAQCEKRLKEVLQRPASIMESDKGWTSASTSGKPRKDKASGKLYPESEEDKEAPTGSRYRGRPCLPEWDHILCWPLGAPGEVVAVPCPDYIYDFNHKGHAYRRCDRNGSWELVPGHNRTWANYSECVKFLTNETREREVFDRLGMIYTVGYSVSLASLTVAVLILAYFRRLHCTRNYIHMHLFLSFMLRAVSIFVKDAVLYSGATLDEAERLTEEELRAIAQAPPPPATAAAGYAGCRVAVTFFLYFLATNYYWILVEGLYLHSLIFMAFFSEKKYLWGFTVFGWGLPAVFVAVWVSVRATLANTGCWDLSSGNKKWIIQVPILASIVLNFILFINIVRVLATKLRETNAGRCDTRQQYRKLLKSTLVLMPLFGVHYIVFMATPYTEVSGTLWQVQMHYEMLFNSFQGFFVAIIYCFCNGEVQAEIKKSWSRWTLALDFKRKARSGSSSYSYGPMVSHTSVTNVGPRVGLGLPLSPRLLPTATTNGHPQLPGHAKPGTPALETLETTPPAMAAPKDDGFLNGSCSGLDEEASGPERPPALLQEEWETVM
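HEK-293-derived GP2 cells expressing PTHR1 and a GloSensor cAMP reporter, 3,000/well, plated overnight, given luciferin plus IBMX (each 0.5 mM as added) for 1 h at 37 °C, then compound for 1 h at 37 °C. Luminescence was read after 15 min at room temperature.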
Active calls of the source: *; i = inactive; ? = inconclusive; . = no result given; [ ] = another dose, or the depositor's remark. An excerpt weighted towards active compounds, which were near 1.9% of everything screened. Unless noted, calls come from the whole dose curve; as a rule, active = well fitted curve in the direction sought with a large enough effect; inconclusive = small, poorly fitted or top-dose-only effect, or another doubt; inactive = no such curve, though single readings can be large; an effect the other way counts as inactive or inconclusive.

SMILES	LDHA block	aSyn yeast inh	TDP-43 yeast inh	FUS suppressor	Abeta rescue	PTHR1 ag
O=C(N/N=C1/C(=O)c2cccc3cccc1c23)c1ccc(Cl)cc1	-13	?	18µM*	i	?	-33%
CCCc1ccc(-c2csc(NC(=O)C3=COCCO3)n2)cc1	-2	-5%	16µM*	i	i	-29%
C=CCNc1nc(Cl)nc(Nc2ccc(OC)cc2)n1	-8	1%	6%	i	i	?
COC(=O)NC1c2ccccc2Oc2ccc(C)cc21 (stereo not given)	-3	3%	13µM*	i	i	-5%
CCSc1nc(-c2ccc(OC)cc2)ccc1C#N	-6	1%	16µM*	i	i	-12%
CC(=O)N1CCN(c2nc3c(C)ccc(Cl)c3s2)CC1	1	.	?	i	i	-21%
COc1cccc(C2c3[nH]c4ccccc4c3C[C@H]3C(=O)N(c4ccccc4C(=O)N4CCC(C(=O)O)CC4)C(=O)N23)c1 (stereo not given in full)	2	3%	16%	28µM*	i	25%
Cc1ccc(NC(=O)C(Cc2ccccc2)n2cnnn2)cc1F (stereo not given)	3	.	.	.	.	.
CCCNc1nc2ccccc2nc1C(=O)Nc1cccc(C)c1C	-4	.	.	.	.	.
Cc1ccc(C(=O)Nc2cccc(NC(=O)c3ccc(C)o3)n2)o1	0	-15%	7.9µM*	i	i	i
COc1ccc(/C=C/c2ccc3cccc(O)c3n2)c(OC)c1OC	7	?	?	i	i	-26%
COc1ccc(C)cc1NC(=O)CSCc1ccccc1C	-8	11%	13µM*	i	i	i
COc1ccc(S(=O)(=O)N2CCC(c3nnc(-c4ccccc4C)o3)CC2)c(OC)c1	4	.	0%	32µM*	i	-47%
CCn1c(-c2csc3ccccc23)n[nH]c1=S	-4	2%	22µM*	.	i	i
CC(C)c1ccc(NC(=O)C2C3C=CC(CC3)C2C(=O)O)cc1 (stereo not given)	-4	3%	13µM*	i	i	-1%
CCC(C)c1ccc(O)c(NC(=S)NC(=O)c2cccs2)c1 (stereo not given)	-5	13µM*	?	i	?	-3%
COc1cc(/C=C/c2ccc(O)cc2)cc(OC)c1	3	-19%	28µM*	i	i	i
Cc1cc(Nc2cccc(Cl)c2)nc2ccc(NC(=O)c3cncc(Br)c3)cc12	-5	.	22µM*	32µM*	i	-20%
NNS(=O)(=O)c1ccc2c(c1)Cc1cc(S(=O)(=O)NN)ccc1-2	-35*	0%	-32%	?	i	10%
Clc1ccc(Nc2nc(-c3cccnc3)cs2)cc1	-8	-7%	19%	i	i	-21%[57.5 µM]
COc1ccc(NC(=O)Cn2c(=O)c(CNc3ccccc3)cc3cc(OC)c(OC)cc32)cc1	16	.	.	.	.	.
CN(C)c1ccc(C2CC(c3ccccc3)=CC(O)(c3ccccc3)C2C(=O)c2ccccc2)cc1 (stereo not given)	-25	.	.	.	.	.
CC1C(=O)N(Cc2cn(Cc3ccco3)nn2)CCS(=O)(=O)N1Cc1ccc(-c2ccc(Cl)c(Cl)c2)cc1 (stereo not given)	-3	?	35µM*	?	i	-48%
Cc1cccc(Nc2nc(-c3ccccc3)nc3ccccc23)c1	-3	.	25µM*	i	i	-8%
COc1ccc(-c2sc3cc4c(cc3c2C#CCO)OCO4)cc1	7	-14%	3%	i	i	-95%
SMILES	LDHA block	aSyn yeast inh	TDP-43 yeast inh	FUS suppressor	Abeta rescue	PTHR1 ag
CCC(CC)c1nnc(NC(=O)c2c(C)nn(Cc3ccccc3Cl)c2C)s1	2	7%	?	8.9µM*	i	-25%
Cc1cccc(C)c1N1C(=O)CC(N2CCN(S(=O)(=O)c3ccccc3F)CC2)C1=O (stereo not given)	0	1%	20%	i	i	i
Cc1ccc(NC(=O)Cc2n[nH]c(=O)c3ccccc23)cc1	5	.	.	.	.	.
Cc1ccccc1C(=O)Nc1ccc2c(c1)CCC2	4	.	.	.	.	.
CCCCC(c1nnnn1CC1CCCO1)N1CCN(c2ccccc2)CC1 (stereo not given)	-8	1%	7%	i	i	-10%
CCCOc1ccc(C(=O)N2CCCc3ccccc32)cc1	0	.	11µM*	i	i	-22%
CCN(CC)c1ccc(C(=C2C=CC(=[N+](CC)CC)C=C2)c2ccc(N(CC)CC)cc2)cc1	4	-78%	-97%	35µM*	i	-17%
COc1ccccc1C(C1=C(O)CC(C)(C)CC1=O)C1=C(O)CC(C)(C)CC1=O	3	.	.	.	.	.
O=C1CCC(=O)N1c1ccc(NCc2ccccc2Cl)c([N+](=O)[O-])c1	-9	7%	22µM*	i	i	-14%
Cc1ccc(NS(=O)(=O)c2ccc3[nH]c4c(c3c2)CCCCCC4)cc1	0	.	14µM*	i	i	-22%
CCOc1cc(S(=O)(=O)N2CCCC2)c(C)cc1C	-6	1%	-7%	i	i	i
C=CCNC(=S)NN=C1CCC(CCC)CC1 (stereo not given)	6	.	.	.	.	.
CCOc1ccccc1NS(=O)(=O)c1ccc2c(c1)CC(C)N2C(=O)C1CCC1 (stereo not given)	-7	.	24%	?	i	i
CCCC(=O)NC(=S)Nc1cccc(C(C)=O)c1	-3	1%	?	i	i	i
C#CCOCCOCCOCCNc1nc(N2CCN(C(=O)CCCCCCCCCCNC(=O)[C@@H](CCSC)n3cc(CCO)nn3)CC2)nc(N2CCN(C(=O)CCCCCCCCCCNC(=O)[C@H](CO)n3cc(CCCCCN)nn3)CC2)n1	1	-37%	9%	?	i	7%
COc1cc(C(=O)ONC(=O)c2ccc(OC(F)F)cc2)cc(OC)c1OC	16	-48%	8.9µM*	i	?	i
CCN1C(=O)[C@@H]2[C@@H](c3ccc(SC4CCCCC4)c(OC)c3)N3CCCC[C@@]3(C(=O)OC)[C@@H]2C1=O	4	-1%	-22%	5µM*	i	i
O=C(O)c1nn(CCOc2ccccc2)c(=O)c2ccccc12	2	.	.	.	.	.
Cc1ccc(N/C(C(Cl)=C(Cl)Cl)=C(/Cl)[N+](=O)[O-])c(C)c1	5	8%	13µM*	i	i	-34%
Cc1cc(C)cc(C(=O)NCC(=O)N2CCN(c3cccc(Cl)c3)CC2)c1	0	2%	13µM*	i	i	-31%
Cc1ccc(C)c(N2CCN(C(=O)c3ccc4c(Cl)c5c(nc4c3)CCCC5)CC2)c1	-2	.	35µM*	?	i	i
Cc1c(O)ccc2c(CN3CCCCC3C)cc(=O)oc12 (stereo not given)	2	.	.	.	.	.
O=[N+]([O-])c1ccc(C=NN2CCOCC2)s1	3	2%	11µM*	i	i	-22%
N#Cc1c(NC(=O)c2ccncc2)sc2c1CCC2	1	-8%	-27%	?	i	-53%[57.5 µM]
Cc1ccccc1-c1ccc(CN2C(C)C(=O)N(Cc3cn(Cc4ccco4)nn3)CCS2(=O)=O)cc1 (stereo not given)	-5	?	35µM*	?	i	-30%
O=S(=O)(c1ccccc1)N1CCN(c2ncccn2)CC1	0	4%	0%	i	i	i
Cc1cccc(-n2nc([N+](=O)[O-])c(=NCc3cccnc3)n2O)c1	14	-12%	?	i	i	-1%[57.5 µM]

From PubChem
